Compound activity (PubChem BioAssay)
CtBP-E1A blk: CtBP/E1A binding inhibition. AlphaScreen GST-E1A/His-CtBP binding, 1536-well; hits give low values. activity change, % (no concentration beside the values). 340,000 tested, 0.49% active
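Homogeneous bead-based format: GST-tagged E1A captured on glutathione donor beads, His-tagged CtBP on nickel acceptor beads; compounds precede bead addition by 2 h at 37 °C.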
Six1-Eya2 inh: blocks human Six1 binding to Eya2; Q15475+O00167; AlphaScreen GST-Six1/His-Eya2 binding, biochemical; hits give low values; activity change, % (concentration not given with the values); 360,000 tested, 0.56% active; AID 651725
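AlphaScreen luminescence read after one hour at 37 °C in darkness. Pin-transferred compounds met GST-Six1 and His-Eya2 protein (5X stock 250 nM/500 nM) plus glutathione donor and Ni-chelate acceptor beads (5X, 50 ug/mL).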
KDM4E inh: JMJD2E (human) inhibition. Potency, µM (highest dose often 57.1 µM), for the others: at the highest dose activity change, negative = inhibition, usual class: inhibitors. JMJD2E catalytic domain, FDH-coupled NADH fluorescence (FDH is formaldehyde dehydrogenase). B2RXH2. 230,000 tested, 1.6% active; active = well fitted inhibition curve with a large enough effect, not every such curve was filed as active; inconclusive = small, poorly fitted or top-dose-only effect, or another doubt; inactive = no such curve, though single readings can be large or run the other way;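 note: potency is the fitted concentration of half-maximal effect; 0% = wells with enzyme and -100% = buffer wells without enzyme; nearly all actives have a fitted effect of over 50% in size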
Target sequence (B2RXH2 1-337 limits assumed): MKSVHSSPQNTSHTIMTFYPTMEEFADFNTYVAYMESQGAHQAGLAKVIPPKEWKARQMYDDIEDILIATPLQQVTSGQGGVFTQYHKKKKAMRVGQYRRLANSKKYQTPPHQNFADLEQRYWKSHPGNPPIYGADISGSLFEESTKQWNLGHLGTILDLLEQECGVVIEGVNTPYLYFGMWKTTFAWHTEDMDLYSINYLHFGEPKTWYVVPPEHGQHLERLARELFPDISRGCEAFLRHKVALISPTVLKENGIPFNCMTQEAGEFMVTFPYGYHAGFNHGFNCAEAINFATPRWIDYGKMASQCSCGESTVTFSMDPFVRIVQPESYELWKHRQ
L3MBTL1 block: L3MBTL1 (human) inhibition; Q9Y468; AlphaScreen L3MBTL1–H3K9me1 peptide binding; Potency, µM (top dose mostly 57.1 µM), inactives show top-dose activity, negative = inhibition, usual class: inhibitors; 230,000 tested, 0.66% active; AID 485360; active = well fitted inhibition curve with a large enough effect; inconclusive = small, poorly fitted or top-dose-only effect; inactive = no such curve, though single readings can be large or run the other way; note: potency is the fitted concentration of half-maximal effect; nearly all actives have a fitted effect of over 60% in size
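Read-out is AlphaScreen signal from streptavidin donor and nickel chelate acceptor beads (10 ug/mL final each) bridging L3MBTL1 (50 nM) and biotinylated K9-monomethylated H3(1-15) peptide (75 nM), after 30 min compound exposure at room temperature.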
Starred values were filed as active, the others as inactive; ? = inconclusive; nt = no result given; ! = a repeat was not active. The sample as a whole holds a higher share of hits than the screen did. Cut-off read from the data, not from the text of the source, unless noted: active = activity change below about -65%; inconclusive = mostly about -30% to -63%; inactive = weaker than that. Unless noted, % is set by controls: 0 for no effect and ±100 for the full control effect.

SMILES	CtBP-E1A blk	Six1-Eya2 inh	KDM4E inh	L3MBTL1 block
Cc1cccc(C(=O)NNC(=O)c2c(O)c3ccccc3n(C)c2=O)c1	2.6	-0.8	nt	nt
CC1(c2nc3ccccc3[nH]2)c2ccccc2C(=O)N1C1CC1 (stereo not drawn)	6.2	1.8	nt	nt
CC1CC(C)CN(C(=O)COC(=O)/C=C/c2cccc([N+](=O)[O-])c2)C1 (stereo not drawn)	-25.7	-5.8	nt	0.4%
COc1ccc(NC(=O)COc2cccc3c2CCN(Cc2cccnc2)C3=O)c(OC)c1	-82.2*	-75.1*	nt	nt
Cc1ccc(OCC(O)Cn2c3ccccc3c3ccccc32)cc1 (stereo not drawn)	7.4	2.6	?	9.8%
CC1(Cc2ccc(F)cc2)C(=O)Nc2ccc(S(=O)(=O)NC3CCCCC3)cc21 (stereo not drawn)	1.7	3.2	nt	nt
Cc1cc(S(=O)(=O)N2CCOCC2)ccc1OCC(=O)NCCCn1ccnc1	-10.7	5.0	nt	nt
COC1=C(Nc2ccc(O)cc2)C(=O)c2ccccc2C1=O	?	?	10µM*	?
N#Cc1c(/N=C/c2ccco2)oc(-c2ccccc2)c1-c1ccccc1	7.5	10.2	?	3.5%
CC(=O)Nc1ccc(NC(=O)CSCc2ccccc2Cl)cc1	22.1	22.6	nt	nt
COc1ccc(CCNC(=O)C(F)(F)F)cc1S(N)(=O)=O	-9.3	-0.5	nt	nt
O=C(CNC(=O)c1ccccc1O)N/N=C/c1cc(Br)ccc1OC(=O)/C=C/c1ccco1	-95.4*	-85.0*	?	nt
O=[N+]([O-])c1ccccc1S(=O)(=O)NCC1CCC(CNCC2CCc3ccccc3C2)CC1 (stereo not drawn)	nt	nt	5.5%	nt
Cc1csc(NC(=O)c2ccc(Cl)cc2[N+](=O)[O-])n1	-0.6	-1.5	-2.0%	nt
CCOC(=O)c1oc2c(c1C)/C(=N/O)CCC2	-3.0	-83.1*	-2.9%	-19.2%
CCOc1ccc(/C(O)=C2/C(=O)C(=O)N(c3ncccn3)C2c2ccccc2)cc1 (stereo not drawn)	nt	7.0	-3.0%	-1.9%
CC(=C\c1ccco1)/C=C1/SC(=S)N(CC(=O)O)C1=O	-1.8	-9.8	-1.8%	39.8µM*
COC1=C(Nc2ccc(OC)cc2)C(=O)C(OC)=C(Nc2ccc(OC)cc2)C1=O	-10.5	-3.9	nt	nt
CC(C)CCNC(=O)c1cc(-c2ccco2)nc2ccccc12	1.7	6.3	?	nt
CCN(CC)c1ccc(NC(=S)Nc2ccc(F)cc2)cc1	-19.8	?	8.91µM*	nt
COC(=O)C1(C(=O)OC)CC2=C[C@H](CC2=O)Cc2ccccc2[C@@H]1C[N+](=O)[O-]	nt	nt	2.2%	nt
COc1cc(/C=N/N2C(=O)CSC2=S)ccc1O	?	-23.4	3.4%	nt
Cc1onc(-c2ccccc2)c1C(=O)NC(=S)NNC(=O)c1cc(-c2ccc(F)cc2)n[nH]1	-1.0	-10.9	12.6µM*	nt
CC1(c2cccc(Br)c2)NC(=O)N(CC(=O)Nc2ccc3c(c2)OCO3)C1=O (stereo not drawn)	nt	-2.5	nt	-7.3%
O=C(N/N=C/c1ccc(F)cc1)c1cc(-c2ccccn2)nc2ccccc12	6.2	-1.9	nt	1.2%
SMILES	CtBP-E1A blk	Six1-Eya2 inh	KDM4E inh	L3MBTL1 block
CCN(CC)c1ccc(N=Cc2ccc([N+](=O)[O-])o2)cc1	-23.4	?	2.82µM*	?
C/C(=N\NC(=O)CSCc1ccccc1Cl)c1cc(O)ccc1O	-23.7	?	4.47µM*	-28.6%
CC(C)C[C@@H](CC(=O)N[C@H](CC(=O)N[C@@H]1CCCC[C@H]1C(=O)N[C@H](CC(=O)N[C@@H](CCC(=O)O)CC(=O)O)Cc1ccccc1)C(C)C)NC(=O)[C@@H]1CNCC[C@H]1N	nt	nt	-17.6%	nt
CCN(CC)CCn1c(O)c(N=O)c2ccccc21	2.3	2.6	-1.8%	6.3%
O=C(CN1C(=O)/C(=C/c2ccco2)SC1=S)Nc1ccc(C(=O)O)c(O)c1	nt	-65.1*	nt	nt
COc1ccc(OC)c(/C=N/NC(=O)c2ccc(=O)[nH]n2)c1	nt	-1.1	4.1%	-16.9%
Cc1cc(N(C)C)ccc1N=Nc1ccc(N)cc1	-73.8*	-76.7*	nt	nt
CN(C)c1ccc(CC2C(=O)Nc3ccccc32)cc1 (stereo not drawn)	-9.9	-9.8	3.16µM*	?
CC1(C)CCC2=C(O1)c1ccccc1C(=O)C2=O	nt	nt	3.55µM*!	nt
NC(CCc1ccccc1)c1csc(Nc2cnccn2)n1 (stereo not drawn)	-67.1*	?	nt	nt
C[n+]1nc(Nc2cccc3ccccc23)sc1-c1ccc(C(=O)O)cc1	nt	nt	8.91µM*	nt
COc1ccc(C2Nc3ccc4ccccc4c3-c3c2c(=O)oc2ccccc32)cc1 (stereo not drawn)	nt	nt	3.16µM*	nt
CN(C)c1ccc(N=Nc2ccccc2C(=O)OCC(=O)Nc2ccccc2C(F)(F)F)cc1	-29.2	-71.1*	-0.1%	25.1µM*
CC(C)Cn1c(N)c(C(=O)COC(=O)c2cc(-c3ccco3)nc3ccccc23)c(=O)n(C)c1=O	-2.9	-9.1	?	8.91µM*
COc1ccc(C(=O)N/C(=C\c2ccco2)C(=O)NCCCn2ccnc2)cc1	4.7	11.3	0.0%	-16.7%
CCCCC(c1nnnn1CS(=O)(=O)c1ccc(C)cc1)N1CCN(C)CC1 (stereo not drawn)	4.3	4.4	7.1%	-27.3%
CCOC(=O)C(=CNc1nc(-c2ccccc2)c(C(=O)Nc2ccc(-c3ccccc3)cc2)s1)C(=O)OCC	4.3	4.2	nt	nt
CCCC1=NN2C(=N)/C(=C\c3cc(C)n(-c4cccc(C)c4)c3C)C(=O)N=C2S1	-12.7	-22.0	8.91µM*	-0.8%
CCc1nc2ccccc2c(=O)n1/N=C/c1ccc(OC)cc1	1.7	1.8	nt	nt
CC(C)c1ccc(C(=O)CSc2ncn[nH]2)cc1	-2.7	3.8	25.1µM*	-5.6%
CCN(CC)CCN1c2ccccc2Sc2ccccc21	-19.7	-13.9	nt	nt
Cc1ccc(OCC(=O)Nc2nc(-c3ccccn3)cs2)c(C)c1	?	?	nt	-12.8%
O=C(CSc1nc2nc(-c3cccs3)cc(C(F)(F)F)c2c(=O)[nH]1)Nc1ccc(F)c(F)c1	0.5	-9.0	?	28.2µM*
Cc1ccc(-c2csc3nc4c5ccccc5c(NCCCN(C)C)nn4c(=O)c23)cc1	?	-67.1*	?	40.1%
